# Screens deposited in PubChem by National Center for Advancing Translational Sciences (NCATS).
# KAT2A inh = qHTS Assay for Inhibitors of GCN5L2. AID 504327, 2011. GCN5L2 HAT assay, ThioGlo1 CoA-SH fluorescence. 390,000 tested, 0.21% active. Potency, µM (titrated, usually from 58.9 µM), hits mostly inhibitors. Histone acetyltransferase KAT2A (Homo sapiens), Q92830
#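 ThioGlo1-coupled HAT assay: 20nM GCN5L2, 70uM acetyl-CoA, 75uM H3(1-25) peptide, pH 7.5. Fluorescence read at 340/540nm at start and after 20 min at room temperature.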
# APE1 inh-1 = qHTS Assay for Inhibitors of the Human Apurinic/apyrimidinic Endonuclease 1 (APE1). DNA repair nuclease/redox regulator APEX1 (Homo sapiens), P27695. recombinant APE1, TAMRA/BHQ-2 abasic DNA cleavage fluorescence. Potency, µM (highest dose often 65.8 µM), actives largely listed as inhibitors. 350,000 tested, 0.35% active. AID 2517, 2012; further: nearly all actives have a fitted effect of over 55% in size
# Target sequence (P27695 whole entry, looked up): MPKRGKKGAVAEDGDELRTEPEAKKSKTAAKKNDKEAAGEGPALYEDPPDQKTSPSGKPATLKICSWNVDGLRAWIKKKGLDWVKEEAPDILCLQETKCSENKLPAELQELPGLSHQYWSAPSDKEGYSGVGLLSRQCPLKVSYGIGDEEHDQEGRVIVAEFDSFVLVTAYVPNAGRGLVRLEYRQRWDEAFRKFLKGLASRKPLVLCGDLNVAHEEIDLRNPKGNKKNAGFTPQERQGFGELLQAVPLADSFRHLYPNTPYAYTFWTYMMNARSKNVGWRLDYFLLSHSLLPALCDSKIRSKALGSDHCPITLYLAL
#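 APE1 at 0.75 nM preincubated 15 min at room temperature with compound. Reaction then started with 50 nM double-stranded THF-abasic substrate labelled with TAMRA/BHQ-2, and 525/598 nm fluorescence read kinetically. Activity taken as third-minus-first read difference, normalized to DMSO and NSC13755 controls.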
# RECQ1 helicase = qHTS Assay for Inhibitors of RecQ-Like Dna Helicase 1 (RECQ1) | RECQ1 DNA unwinding, red fluorescence kinetic read | Potency, µM (titrated, usually from 57.3 µM), actives largely listed as inhibitors | 240,000 tested, 0.54% active; further: nearly all actives have a fitted effect of over 30% in size
#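 RECQ1T1 50 nM; forked duplex (20 bp + 30-nt ss tails) 200 nM, ATP 2 mM final; pH 8.0, 2 mM MgCl2, 2.5 ug/ml poly(dI-dC); 15 min compound preincubation; discontinuous kinetic read over 2 h at RT.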
# BLM helicase inh = qHTS Assay for Inhibitors of Bloom's syndrome helicase (BLM); RecQ-like DNA helicase BLM (Homo sapiens), P54132; recombinant BLM DNA unwinding, fluorescence dequenching; Potency, µM (titrated, usually from 56.1 µM), hits mostly inhibitors; 350,000 tested, 0.2% active; further: nearly all actives have a fitted effect of over 35% in size
# TDP1 inh = qHTS Assay for Inhibitors of Tyrosyl-DNA Phosphodiesterase (TDP1); Tyrosyl-DNA phosphodiesterase 1 (Homo sapiens), Q9NUW8; recombinant TDP1, AlphaScreen DNA substrate cleavage; Potency, µM (highest dose often 130 µM), hits mostly inhibitors; 350,000 tested, 0.28% active; AID 485290, 2010; further: nearly all actives have a fitted effect of over 40% in size
#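 Signal: AlphaScreen proximity between streptavidin donor and anti-FITC acceptor beads on intact substrate. Reaction: Tdp1 1 nM, substrate 15 nM final, 5 min RT after 15 min compound preincubation.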
# APE1 dye cs = Counterscreen for APE1 Inhibitors: Fluorescent Dye Displacement Assay; DNA fluorescent dye displacement counterscreen, fluorescence; Potency, µM (highest dose often 28.5 µM), most hits filed as inhibitors; 480 tested, 7% active; shares compounds with APE1 inh-1; AID 2564, 2010;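 further: loss of thiazole orange fluorescence as the dye is displaced from duplex DNA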
# Endo IV inh = Counterscreen for APE1 Inhibitors: qHTS Assay for Inhibitors of Endonuclease IV; shares compounds with APE1 inh-1; E. coli Endo IV, fluorogenic AP-site DNA cleavage; Potency, µM (doses to about 27.1 µM), hits mostly inhibitors; 560 tested, 4% active; AID 2565, 2010
# APE1 inh-2 = Confirmation qHTS Assay for Inhibitors of the Human Apurinic/apyrimidinic Endonuclease 1 (APE1); purified APE1, fluorogenic abasic-site DNA cleavage; AID 2572, 2010; 750 tested, 44% active; Potency, µM (top dose mostly 57.1 µM), hits mostly inhibitors; shares compounds with APE1 inh-1; further: nearly all actives have a fitted effect of over 30% in size
# APE1 FP = qHTS FP-Based Assay for Inhibitors of the Human Apurinic/apyrimidinic Endonuclease 1 (APE1) | shares compounds with APE1 inh-1 | APE1 binding to TAMRA-labelled double-stranded DNA, fluorescence polarization displacement | Potency, µM (highest dose often 28.5 µM), hits mostly inhibitors | 480 tested, 7% active
# Hits are given with their value; n = inactive; u = inconclusive; x = no result shown; ! = repeats disagree; [ ] = remark or other dose. Most compounds without a hit are left out; they make up all but 0.87% or so of the library. The call rests on the fitted dose curve; in most records, active means well fitted curve in the direction sought with a large enough effect; inconclusive means small, poorly fitted or top-dose-only effect, or another doubt; inactive means no such curve, though single readings can be large; an effect the other way counts as inactive or inconclusive.
SMILES,KAT2A inh,APE1 inh-1,RECQ1 helicase,BLM helicase inh,TDP1 inh,APE1 dye cs,Endo IV inh,APE1 inh-2,APE1 FP
CCN1/C(=C/C=C/c2oc3ccc4ccccc4c3[n+]2CC)Oc2ccc3ccccc3c21,n,25µM,n,n,x,n,3.2µM,8.9µM,n
Cc1ccccc1NC(=O)CN1C(=O)S/C(=C\c2cccn2-c2cccc(C(=O)O)c2)C1=O,n,u,u,n,50µM,x,x,u,x
CC(C)[N+](C)(CCOC(=O)C1c2ccccc2Oc2ccccc21)C(C)C,n,8.91µM!,u,n,n,x,n,n,x
S=C(S)OC1CC2CC1C1CCCC21 (configuration not stated),n,n,n,x,n,x,n,n,x
CO/N=C(\C(=O)N[C@@H]1C(=O)N2C(C(=O)O)=C(COC(N)=O)CS[C@H]12)c1ccco1,n,n,n,n,u,x,x,x,x
C=CCn1c(SCC(N)=O)nnc1-c1ccccc1O,n,n,n,n,n,x,x,x,x
Cc1c(C(=O)O)c(O)cc2c1C(=O)c1c(O)c([C@H]3O[C@H](CO)[C@@H](O)[C@H](O)[C@H]3O)c(O)c(O)c1C2=O,u,10µM!,32µM!,n,0.71µM!,u,n,3.2µM,u
COc1ccc(OC)c(/C(C)=N/Nc2ccc(C(=O)O)cc2)c1,n,28µM,n,n,x,n,n,u,n
O=C(OC1Cc2c(O)cc(O)cc2OC1c1cc(O)c(O)c(O)c1-c1c(C2Oc3cc(O)cc(O)c3CC2O)cc(O)c(O)c1O)c1cc(O)c(O)c(O)c1 (configuration not stated),15.8µM,0.1µM,2.51µM,6.31µM,x,x,n,0.178µM,x
COc1ccc(C(CC(=O)N2CCCCC2)c2c(OC)cc(OC)c3c(-c4ccccc4)cc(=O)oc23)cc1 (configuration not stated),n,25.1µM,u,n,x,n,u,7.94µM,14.1µM
CC(C)(C)n1ncc2c(=O)n(Cc3cccc(-c4cccs4)c3)cnc21,x,n,x,x,x,x,x,x,x
O=C(CCO)c1ccc(O)cc1,n,1.58µM,25.1µM,25.1µM,u,n,u,1.26µM,n
O=C(CNC(=O)c1ccccc1)N[C@@H](C(=O)Nc1cc(C(F)(F)F)ccc1Cl)c1ccccc1,x,x,x,x,n,x,x,x,x
O=c1oc2c3c4c(cc2s1)CCCN4CCC3,n,28.2µM,28.2µM,u,14.1µM,n,n,15.8µM,n
O=C(O)c1ccc(COc2ccc3c4c(c(=O)oc3c2)CCC4)o1,n,u,n,n,x,n,n,12.6µM,u
O=[N+]([O-])c1ccccc1S(=O)(=O)NCC1CCC(CNCC2CCc3ccccc3C2)CC1 (configuration not stated),x,n,n,n,n,x,x,x,x
COc1cc(/C=N/Nc2ccc(C(=O)O)cc2)ccc1O,n,14µM,n,n,u,n,n,14µM,n
CC(=O)OCC1=C(C(=O)O)N2C(=O)[C@@H](NC(=O)CSc3ccncc3)[C@H]2SC1,n,25.1µM!,n,x,7.94µM,x,15.8µM,7.94µM,x
Cc1cccc(C)c1NC(=O)C(=O)NCC(c1ccc2c(c1)OCO2)N1CCOCC1 (configuration not stated),n,x,x,n,n,x,x,x,x
O=C(COC(=O)c1cc(-c2ccco2)nc2ccccc12)NCc1ccc2c(c1)OCO2,n,n,n,n,n,x,x,x,x
CO[C@@H]1/C=C\CC(=O)N2CCC[C@@H]2C(=O)OC[C@H](C)C(=O)OC[C@H]1C,x,n[12.4 µM],n[11.5 µM],n[12.4 µM],n[21 µM],x,x,x,x
O=C(CSc1nc(NS(=O)(=O)c2ccccc2)cc(=O)[nH]1)Nc1cccc(C(F)(F)F)c1,u,n,x,n,n,x,x,x,x
CO[C@H]1C[C@@H]2CC[C@@H](C)[C@@](O)(O2)C(=O)C(=O)N2CCCC[C@H]2C(=O)O[C@H]([C@H](C)C[C@@H]2CC[C@@H](OCCO)[C@H](OC)C2)CC(=O)[C@H](C)/C=C(\C)[C@@H](O)[C@@H](OC)C(=O)[C@H](C)C[C@H](C)/C=C/C=C/C=C/1C,n,x,x,n,x,x,x,x,x
COc1cc(OC)cc(-c2nc3n(n2)C(c2ccccc2F)C(C(=O)Nc2cccnc2)=C(C)N3)c1 (configuration not stated),n,x,x,n,x,x,x,x,x
COc1ccc(OC)c(C2CC(=O)c3c([nH]c(C(=O)OCC4CCCCC4)c3C)C2)c1 (configuration not stated),n,x,x,n,n,x,x,x,x
SMILES,KAT2A inh,APE1 inh-1,RECQ1 helicase,BLM helicase inh,TDP1 inh,APE1 dye cs,Endo IV inh,APE1 inh-2,APE1 FP
Cn1nnnc1SCC1=C(C(=O)O)N2C(=O)[C@@H](NC(=O)[C@H](O)c3ccccc3)[C@H]2SC1,n,u,n,n,15.8µM,x,x,39.8µM,x
CCOc1ccccc1NC(=O)CN(C)S(=O)(=O)c1cccc2nsnc12,n,n,n,n,n,n,n,n,u
Cc1nc(-c2ccc(O)c(O)c2)cs1,n[0.501 µM],3.16µM,u,n,n,n,n,n,n
CCC1CCC2(C1)N=C(Nc1nc3ccccc3o1)NC1=C2C(=O)CCC1 (configuration not stated),x,x,x,x,n,x,x,x,x
NN1C(=O)/C(=C\c2ccco2)SC1=S,n,14.1µM,u,u,x,n,n,u,n
COc1cccc(/C=C2\SC(=O)NC2=O)c1OCc1ccc(C(=O)O)cc1,n,u,n,n,u,x,x,n,x
Cc1ccc(N2CCN(Cc3nnc(-c4ccc5c(c4)OCO5)o3)CC2)c(C)c1,n,x,x,n,n[12.3 µM],x,x,x,x
CO/N=C(\C(=O)N[C@@H]1C(=O)N2C(C(=O)O)=C(COC(C)=O)CS[C@@H]12)c1csc(N)n1,n,x,n,n,u,n,n,28.2µM,n
Cc1ccc(S(=O)(=O)Nc2ccc(N3CCOCC3)nc2)cc1,n,n,n,n,n,x,x,x,x
CN(C)C(=O)c1ccc(-c2nc(Nc3ccncc3)c3ccccc3n2)cc1,n,n,n,n,x,x,x,x,x
